# From PubChem BioAssay
# In the library only some 2.8% were active in any assay of this set; here they are far more common.
# PP5 primary: PP5 (human) phosphatase inhibition. hit rate 0.18% among 320,000. P53041. purified PP5c, OMFP substrate fluorescence. inhibition, % at 6.7 µM. AID 1987;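 active = inhibition above the campaign's mean inhibition across all tested compounds plus 3 SD, cut at about 9.5% in these data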
# Target sequence (P53041 whole entry, looked up): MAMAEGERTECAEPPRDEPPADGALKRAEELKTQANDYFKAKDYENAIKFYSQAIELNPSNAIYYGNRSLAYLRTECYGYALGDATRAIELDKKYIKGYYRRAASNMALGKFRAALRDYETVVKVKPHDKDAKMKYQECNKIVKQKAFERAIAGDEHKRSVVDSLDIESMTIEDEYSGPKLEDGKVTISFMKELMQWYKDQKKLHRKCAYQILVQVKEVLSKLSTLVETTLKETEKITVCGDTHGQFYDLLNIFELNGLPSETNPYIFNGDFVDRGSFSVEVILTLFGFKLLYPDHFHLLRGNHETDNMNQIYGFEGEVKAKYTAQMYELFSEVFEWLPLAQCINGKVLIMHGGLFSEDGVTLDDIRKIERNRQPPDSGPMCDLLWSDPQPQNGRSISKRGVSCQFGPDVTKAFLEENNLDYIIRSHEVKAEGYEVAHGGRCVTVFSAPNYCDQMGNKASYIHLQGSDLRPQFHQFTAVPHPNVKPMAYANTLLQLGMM
# PP1 counter: PP1-alpha (human) inhibition in PP5 counter-screen. P62136. purified PP1alpha, OMFP fluorescence. inhibition, % at 6.7 µM. hit rate 0.9% among 320,000. AID 2235;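 active = inhibition above the mean inhibition of all tested compounds plus 3 SD, computed separately for each screening campaign, cut at about 15% in these data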
# GASC-1 inh: blocks human GASC-1 demethylase activity. Q9H3R0. GST-JMJD2C(1-420) H3K9me3 demethylation, DELFIA europium. inhibition, % at 2.35 µM. hit rate 0.069% among 330,000. AID 2099;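 active = more than half of a compound's replicate wells show inhibition beyond 50%, single wells judged on their own value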;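 note: signal counts dimethyl H3K9 product captured on neutravidin plate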
# PG9 binder: small molecules binding HIV-1 gp120 antibody PG9; hit rate 0.43% among 360,000; TR-FRET gp120-PG9 antibody binding; AID 624416; inhibition, % at 6.7 µM; in the data active = inhibition above about 8.5%
# Rev-erbA mod: modulators of human Rev-erb alpha DNA binding; Rev-erbα–FITC-DNA binding, fluorescence polarization, 90 min; activity, % at 10 µM; hit rate 0.79% among 370,000;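 active = activity above about 14%, limit read from the data; passing the limit was not always enough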
# proKLK7 act: proKLK7 (human) activation, primary screen. activation, % at 7 µM. hit rate 0.9% among 370,000. purified proKLK7, EDANS-DABCYL substrate fluorescence; 100% is mature enzyme control, 0% vehicle. AID 652039;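 active = activation above the mean of all tested compounds plus 3 SD, computed per campaign excluding outliers beyond control limits, cut at about 13% in these data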
# Target sequence (P49862 whole entry, looked up): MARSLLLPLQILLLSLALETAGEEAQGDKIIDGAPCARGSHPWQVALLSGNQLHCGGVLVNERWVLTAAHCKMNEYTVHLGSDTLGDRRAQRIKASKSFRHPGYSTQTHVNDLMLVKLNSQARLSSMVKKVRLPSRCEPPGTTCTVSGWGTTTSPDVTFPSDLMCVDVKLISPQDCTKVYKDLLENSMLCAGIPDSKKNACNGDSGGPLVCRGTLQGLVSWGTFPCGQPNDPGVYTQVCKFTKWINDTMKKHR
# proKLK7 act conf: confirmation of human kallikrein-7 zymogen activators; shares compounds with proKLK7 act; purified proKLK7, EDANS-DABCYL substrate fluorescence; scaled: vehicle 0, mature enzyme 100; activation, % at 7 µM; hit rate 68% among 3,200;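 active = activation, as change over the incubation, above the mean of all tested compounds plus 3 SD, cut at about 13% in these data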
# EDANS-DABCYL int: fluorescence interference counter-screen for KLK7 activators. shares compounds with proKLK7 act. activation, % at 7 µM. AID 686952. EDANS-DABCYL substrate fluorescence interference, no enzyme, 4 h; solvent 0%, active enzyme control 100%. hit rate 80% among 3,200;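 active = activation above the all-compound mean plus 3 SD, ignoring values outside control-based bounds, cut at about 4.8% in these data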;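 note: value is the 4 h activation minus the activation read at time zero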
# Rev-erbA confirm: confirmation of modulators of human Rev-erb alpha DNA binding. shares compounds with Rev-erbA mod. Rev-erb alpha FITC-DNA binding, fluorescence polarization, 90 min. activation, % at 25 µM. hit rate 61% among 3,000. AID 1259319;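 active = activation at or above a set limit, or at least 3 SD above the negative control mean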
# RORg DNA counter: RORgamma DNA-binding activity, dose-response counter-screen. shares compounds with Rev-erbA mod. purified RORgamma protein-FITC-DNA binding, fluorescence polarization. IC50, µM. hit rate 8% among 910;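 active = Compounds whose fitted half-maximal concentration for disrupting protein-DNA binding is below 10 micromolar; the record names Rev-erb in its text, so the target is in doubt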
# A number is an active result; n = inactive; x = no result shown; + = active, no number; ! = a repeat was not active.
SMILES,PP5 primary,PP1 counter,GASC-1 inh,PG9 binder,Rev-erbA mod,proKLK7 act,Rev-erbA confirm,others
Cc1cccc(-c2cccc3nccn23)c1,x,x,x,n,n,n,x,
Cn1nc(C(=O)OCC(=O)NCc2ccc(Cl)cc2Cl)c2ccccc2c1=O,x,x,x,n,18.2,n,20.0,
CN(C)/C=C1\C=C2C(=O)c3ccccc3N2C1=O,n,n,n,n,340.4,14.4,229.4,proKLK7 act conf=71.8;EDANS-DABCYL int=66.5;RORg DNA counter=1.15
C=CCNC(=S)Nc1cc(S(=O)(=O)N2CCOCC2)ccc1-n1cncn1,n,n,n,n,n,n,x,
CCOc1ccc(CCNC(=O)c2cc(-c3ccccc3)c(N3CCOCC3)s2)cc1OCC,n,n,n,n,n,n,x,
COc1ccc(/C=N/n2c(C)nnc2C)c(OC)c1,n,n,n,n,n,n,x,
CCOC(=O)N1CCN(C(=O)c2cnn3c(C(F)F)cc(-c4ccc(C)cc4)nc23)CC1,n,n,n,n,n,n,x,
C[n+]1ccc(/C=C/c2c[nH]c3ccc(F)cc23)cc1,x,x,n,n,124.9,15.3,90.2,proKLK7 act conf=n;EDANS-DABCYL int=14.1;RORg DNA counter=n
CN1CCN(c2ccccc2NC(=O)c2ccc(N3CCCC3)c([N+](=O)[O-])c2)CC1,n,n,n,n,16,n,n,
CCC(C)NC(=O)Cc1c(OC)ccc2cc(Br)ccc12 (centres undefined),n,n,n,n,22.8,n,40.3,RORg DNA counter=n
C#CCN(Cc1cccc(F)c1)C(=O)c1nnc2c3cc(F)ccc3n(S(=O)(=O)c3ccc(OC)cc3)c2n1,x,x,x,n,n,n,x,
CC1(Cc2ccccc2OC(F)(F)F)C(=O)Nc2ccc(-c3ccsc3)cc21 (centres undefined),x,x,x,n,72.5,n,89.6,RORg DNA counter=n
COc1ccc2noc3c2c1C(=O)c1ccccc1-3,n,n,n,n,21.5,24.9,n,proKLK7 act conf=n;EDANS-DABCYL int=n
CC(C)(C)OC(=O)NCc1cc2c(cc1/C=C/S(=O)(=O)NC1CCCC1)OCO2,x,x,x,x,n,n,x,
CCC(=O)Nc1cc(-c2nn(C)c(=O)c3ccccc23)ccc1OC,n,n,n,n,n,n,x,
CCOc1ccc(S(=O)(=O)NCc2ccc(F)cc2)c2cccnc12,n,n,n,n,n,n,x,
CN1[C@@H](Cc2ccccc2)COc2cccc(N3CCCC3)c2S1(=O)=O,x,x,x,x,n,n,x,
CCCC(=O)OC12CCCN(C1)/C(=C/c1ccc(C#N)cc1)C2 (centres undefined),x,x,x,x,n,n,x,
COc1ccc(/C=N/Nc2cc(OC)ncn2)cc1,n,n,n,n,n,n,x,
O=C(c1cccs1)N1C(=O)c2cccc3cccc1c23,n,n,n,n,51.0,31.9,42.5,proKLK7 act conf=n;EDANS-DABCYL int=n;RORg DNA counter=n
O=C(Cn1c(=O)c(=O)n(Cc2ccccc2)c2ccc(Cl)cc21)Nc1cccc(F)c1,n,n,n,n,44.0,n,24.1,
Cc1ccccc1N1CCN(S(=O)(=O)c2ccc3c(c2)n(C)c(=O)c(=O)n3C)CC1,x,x,x,x,n,n,x,
COC(=O)c1cccc(Cn2ccc3ccc(-c4ccc5ccn(C(=O)c6ccccc6OC)c5c4)cc32)c1,x,x,x,x,34.1,n,58.0,RORg DNA counter=n
COc1ccc(OC)c(C(=O)CSc2nc3c(c(=O)n(C)c(=O)n3C)n2C(C)C)c1,x,x,n,n,37.4,n,n,
Cc1cc2c(c(=O)o1)[C@@]1(C(=O)N(C)c3ccccc31)C1=C(CCC1=O)O2,x,x,x,n,n,n,x,
SMILES,PP5 primary,PP1 counter,GASC-1 inh,PG9 binder,Rev-erbA mod,proKLK7 act,Rev-erbA confirm,others
N#CC1=C(SCC(N)=O)NC2=C(C(=O)c3ccccc32)C1c1ccc(Cl)cc1 (centres undefined),n,n,n,n,33.0,n,54.4,RORg DNA counter=n
O=C(OCc1cn(Cc2ccccc2F)nn1)N1CCCC1,x,x,x,x,n,n,x,
CC(C)CCN(C)C1CCN(C(=O)NCc2ccccc2)CC1,x,x,x,x,n,n,x,
CCCNCC(O)Cn1c2ccccc2n2c(=O)cc(C)c(C#N)c12 (centres undefined),n,n,n,n,n,n,x,
CCC[C@H]1[C@@H](NC(=O)C2CCOC2)CC[C@@]23CCCN2C(=O)CCC[C@@H]13 (some centres undefined),x,x,x,x,n,x,x,
COC(=O)c1ccccc1-c1c2ccc(=N)cc-2oc2cc(N)ccc12,n,n,n,n,+,101.0,+,proKLK7 act conf=65.0;EDANS-DABCYL int=85.6;RORg DNA counter=n
Cc1ccc(S(=O)(=O)N2CCCC2C(=O)N2CCN(c3ccccc3)CC2)cc1C (centres undefined),x,x,x,x,n,n,x,
COc1cc2c3nnc(-c4ccc(F)cc4)c-3cn(Cc3ccc(F)cc3)c2cc1OC,n,n,n,n,35.3,13.2,27.3,proKLK7 act conf=n;EDANS-DABCYL int=n
COc1cc2[nH]c(=S)nc(NCCc3ccc(C)cc3)c2cc1OC,x,x,x,n,76,n,52,RORg DNA counter=4
O=c1[nH]c(-c2ccc3c(c2)OCO3)nc2c1sc(=S)n2-c1ccccc1,n,n,n,n,76.0,n,n,
CCOC(=O)CSc1nc(N)c(C#N)c(-c2ccc(OCC)cc2)c1C#N,n,n,n,11.5,55.5,12.9,29.0,proKLK7 act conf=n;EDANS-DABCYL int=n
C[n+]1c2cc(N)ccc2cc2ccc(N)cc21,x,x,x,n,51.1,34.1!,28.5,proKLK7 act conf=55.8;EDANS-DABCYL int=59.5;RORg DNA counter=n
CN(C)CCNc1ccc2ncn3c4ccc(O)cc4c(=O)c1c23,x,x,x,n,19.8,71.9,24.0,proKLK7 act conf=56.8;EDANS-DABCYL int=49.9
CCC(=O)N1CCCC(C)(C(=O)Nc2ccc3scnc3c2)C1 (centres undefined),x,x,x,n,19,n,n,
COc1ccc(CCNC(=O)CSc2nc(N)c(C#N)c(-c3cccs3)c2C#N)cc1OC,n,n,n,n,37.3,22.2,22.9,proKLK7 act conf=35.1;EDANS-DABCYL int=40.6
CCn1cc(C(=O)OCC(=O)Nc2cccc(Cl)c2Cl)c(=O)c2ccc(C)nc21,n,n,n,n,42.5,n,18.9,
COc1ccc(NC(=O)c2cccs2)cc1,n,n,n,n,n,n,x,
O=C(COC(=O)c1ccccc1-n1cnnn1)c1ccccc1,n,n,n,n,n,n,x,
COc1cc2c3nnc(-c4ccc(F)cc4)c-3cn(Cc3ccccc3)c2cc1OC,n,n,n,n,43.1,29.2,44.7,RORg DNA counter=n
CCOC(=O)c1sc(NC(=O)C2CC2)cc1C,n,n,n,n,n,n,x,
CCC(=O)N1CCCC(C)(C(=O)Nc2nccc3cccnc23)C1 (centres undefined),x,x,x,n,n,n,x,
